Measurements from the supplement of paper PMC5407854, “Inhibitor of ppGalNAc-T3-mediated O-glycosylation blocks cancer cell invasiveness and lowers FGF23 levels” (eLife, 2017).
Over roughly 1,700 compounds, “T3 sensor activation Q score (MG/GFP ratio z-score vs DMSO controls)” has its median near 0.25; the highest 2% begin near 1.9. This is one part of a sample in which the highest values are shown more often than they occur.

system: ppGalNAc-T3 sensor; assay: T3 sensor activation Q score (MG/GFP ratio z-score vs DMSO controls) (SD units); higher = more sensor activation (inhibition of ppGalNAc-T3 glycosylation); conditions: HEK293 sensor cells; 10 µM; 6 h
Protocol: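 Cells were treated with compound at 10 uM for 6 h, then MG/GFP ratio was read by flow cytometry (10,000 cells per well, duplicate wells). Q = (R - R_neg)/SD_neg relative to DMSO vehicle controls; the signal rises when the glycosyltransferase is inhibited.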

Row | Structure (SMILES) | T3 sensor activation Q score
1 | O=C(C(Cl)Cl)N1CC2CCC(CC2)C1 | 1.4
2 | NC(N)=NCCCS(=O)(=O)Nc1ccc(Nc2c3ccccc3nc3cc([N+](=O)[O-])ccc23)cc1 | -0.75
3 | Cc1cccc(C)c1NC(=O)Nc1ccc(S(N)(=O)=O)cc1 | 1.6
4 | CCN(CC)Cc1cc2[nH]c3c4ccc(Cl)cc4ncc3c2cc1OC | 1.9
5 | Cn1nc(SCc2ccccc2)c(=O)n(C(c2ccccc2)c2ccccc2)c1=O | -0.65
6 | Cn1c(N)c(C(=O)/C=C/c2ccccc2)c(=O)[nH]c1=O | 1.7
7 | Oc1c(N=Nc2nn[nH]n2)ccc2ccccc12 | 1.25
8 | Cc1c(-c2ccccc2)n(O)[n+]([O-])c1-c1ccccc1 | 0.7
9 | O=C(O)CSc1nc2ccccc2s1 | -0.1
10 | CN(C)CCCN1c2ccc3ccccc3c2Sc2cccc(Cl)c21 | -0.4
11 | COC(=O)C1(F)C(=O)NC(=O)NC1OC (stereo not given) | 0.6
12 | Cc1nnc2nc(-c3ccccc3)nc(-c3ccccc3)n12 | -1.75
13 | Nc1ccc2c(c1)Cc1cc(Cl)c(Cl)cc1-2 | -0.65
14 | N#CC1=CC2CN(Cc3ccccc3)C1C1C(=O)N(c3ccccc3)C(=O)C21 (stereo not given) | 0.45
15 | O=C(Nc1ccc(Nc2ccncc2)cc1)c1ccc([N+](=O)[O-])cc1 | 0.75
16 | CSc1cccc(NC(=O)Nc2ccccc2C(N)=O)c1 | 0.9
17 | Cn1c(=O)c2c(nc(N3CCCCC3)n2C)n(C)c1=O | -0.65
18 | Oc1ccc(Nc2ccnc3cc(Cl)ccc23)cc1 | 1.1
19 | C=CCOc1ccc(S(C)(=O)=O)cc1 | 1.85
20 | NC1=C(O)C(=O)C(c2ccccc2)O1 (stereo not given) | 0.05
21 | CN=C1C=C/C(=N/N=c2/ccn(O)cc2C)C=C1C | 0.15
22 | CC(=O)Nc1ccc2cc3ccc(NC(C)=O)cc3nc2c1 | 0.2
23 | O=C(O)C(=O)Nc1ncn[nH]1 | -1.75
24 | c1ccc(Nc2cccc3c(Nc4ccccc4)cccc23)cc1 | -0.45
25 | OCc1nc2nc(Cl)c(Cl)nc2[nH]1 | -1.15

Row | Structure (SMILES) | T3 sensor activation Q score
26 | CCCc1nc2c([nH]1)c(=O)n(C)c(=O)n2C | -0.95
27 | CC(=O)CC[N+](C)(C)C | 0.75
28 | Clc1nnc2c3ccccc3ccn12 | 0.05
29 | Nc1nc(Nc2ccccc2)n[nH]1 | -0.55
30 | Cc1ccc(C(=O)Nc2ccc(CN3CCN(C)CC3)c(C(F)(F)F)c2)cc1C#Cc1cnc2cccnn12 | 1.9
31 | O=c1cc(-c2ccccc2)oc2ccc(O)cc12 | 0.15
32 | Clc1cc2c(nn1)Nc1ccccc1S2 | 0.2
33 | COc1cc(Cl)c(CC(=O)c2c[nH]c3ccccc23)cc1OC | 1.05
34 | O=C(NN1CCCCC1)NN1CCCCC1 | 1.35
35 | O=C(Nc1ccc(O)c(C(=O)O)c1)Oc1ccccc1 | 0.9
36 | CC1(C)N=C(N)NC(=NCCCOc2ccc([N+](=O)[O-])cc2)N1 | 0.35
37 | CC1(c2ccccc2)O[C@@H]2C[C@H]3[C@@H]4CCC5=CC(=O)C=C[C@]5(C)[C@@]4(F)[C@@H](O)C[C@]3(C)[C@]2(C(=O)CO)O1 (stereo not given in full) | 3.35
38 | Cc1ccc2c(c1)c1ccc3c(c1n2C)C(=O)C=CC3=O | -1.5
39 | CCCNC(=O)c1ccccc1C(=O)NC1(C(=O)NCCC)CCCC1 | -0.35
40 | COc1cc2ncnc(Nc3ccc(F)c(Cl)c3)c2cc1OCCCN1CCOCC1 | 1.2
41 | CCOC(=O)c1cc(-c2ccccc2)nc2ccc(C)cc12 | 0.8
42 | O=C(c1ccc(OCCN2CCCCC2)cc1)c1c(-c2ccc(O)cc2)sc2cc(O)ccc12 | 2.7
43 | O=C(CC1C=Cc2ccccc2N1C(=O)c1ccccc1)c1ccccc1 (stereo not given) | -1.4
44 | Cc1cc(NC(=O)NC(=O)c2ccccc2NC(=O)C(C)N)ccc1Oc1ncc(Br)cn1 (stereo not given) | 4.35
45 | NC(N)=Nc1ccc(N=C(N)N)cc1 | 0.3
46 | Nc1ncnc2c([C@@H]3O[C@H](CO)[C@@H](O)[C@H]3O)c[nH]c12 | 0.15
47 | CCOC(=O)/C=C/c1ccc(C(=O)OCC)[nH]1 | -1.5
48 | O=C(Nc1ccc(Nc2ccncc2)cc1)c1ccc(Nc2ccnc3ccc([N+](=O)[O-])cc23)cc1[N+](=O)[O-] | -1.4
49 | C1CCc2nc3c(nc2C1)CCCC3 | -0.2
50 | O=[N+]([O-])C1C(c2ccccc2)C12c1ccccc1-c1ccccc12 (stereo not given) | 3.55

Row | Structure (SMILES) | T3 sensor activation Q score
51 | COc1c(C=O)c2c(c(OC)c1OC)-c1ccc(OC)c(=O)cc1C(NC(C)=O)CC2 (stereo not given) | 4.1
52 | CNC(=O)c1ccccc1Sc1ccc2c(/C=C/c3ccccn3)n[nH]c2c1 | 0.7
53 | O=C(O)c1cccc2c1C(=O)c1cccc3snc-2c13 | -0.15
54 | Cc1ccc(NC(=O)Nc2cccnc2)cc1NC(=O)Nc1cccnc1 | 0.95
55 | O=c1[nH]cnc2c1ncn2Cc1ccc([N+](=O)[O-])cc1 | 0.15
56 | CS/C(=N\S(=O)(=O)c1ccccc1)NNC(=O)c1c(-c2c(Cl)cccc2Cl)noc1C | 0.65
57 | CCOc1ccc(NC(=O)C2CCCN(C)C2)cc1 (stereo not given) | 0.6
58 | O=C(c1ccccc1)C1C(c2ccccc2)C1[N+](=O)[O-] (stereo not given) | 1.7
59 | Cc1ccc(NC(=O)Nc2ccccc2C(N)=O)cc1 | -0.95
60 | CCOc1ccc(NC(=S)NC(=O)c2ccco2)cc1 | -1.05
61 | COc1cc(Nc2c(C#N)cnc3cc(OCCCN4CCN(C)CC4)c(OC)cc23)c(Cl)cc1Cl | 1
62 | CNNCc1ccc(C(=O)NC(C)C)cc1 | 1.85
63 | NC(=O)c1cc(C(N)=O)nc(Cl)n1 | -0.8
64 | Nc1ccc(N=Nc2ccc(O)cc2)c(N)n1 | 1.5
65 | O=C(O)CCC(=O)c1ccc2ccc3cccc4ccc1c2c34 | 1.75
66 | COC(=O)c1c[n+]([O-])ccc1OC | -0.5
67 | Cc1ccn2c(C(C)O)nnc2c1 (stereo not given) | 0.05
68 | CN(CCC#N)c1ccc(/C=C(\C#N)c2cccc(C(F)(F)F)c2)cc1 | -0.05
69 | CCCSc1ncnc2[nH]ncc12 | 1.45
70 | COc1cccc(/C=C2\CCc3ccccc3C2=O)c1 | -0.1
71 | CC(=O)NS(=O)(=O)c1ccc2sc(C)nc2c1 | 0.15
72 | CC(C)(C)n1nc(C2CC2)cc1NC(=O)Nc1ccc(Cl)cc1 | 0.7
73 | CC(C)c1ncc(CO)n1Cc1c(Cl)cccc1Cl | 1.85
74 | CCCNC(=O)c1ccc(S(N)(=O)=O)cc1 | 0.65
75 | OCCCCc1nccc2c1[nH]c1ccccc12 | 1

Row | Structure (SMILES) | T3 sensor activation Q score
76 | O=S(=O)(c1ccc2c(c1)CCCN2)N1CCC[C@H]2CCCC[C@@H]21 | 0.2
77 | c1ccc2[nH]c(CCCCCc3nc4ccccc4[nH]3)nc2c1 | -0.5
78 | C#Cc1cccc(Nc2ncnc3cc(OCCOC)c(OCCOC)cc23)c1 | 2.15
79 | O=C(Nc1ccc2ncccc2c1)Nc1ccc2ncccc2c1 | 0.15
80 | O=[N+]([O-])c1cccc(-c2nc3ccccc3s/c2=N/O)c1 | 1.3
81 | COc1cc2c(Nc3ccc(Br)cc3F)ncnc2cc1OCC1CCN(C)CC1 | 2.1
82 | Nc1c(Cl)cc(S(N)(=O)=O)cc1S(N)(=O)=O | 1.1
83 | Cn1cnc2ncnn2c1=S | -1.2
84 | CN(C)c1nc(=NCc2ccco2)ss1 | -1.15
85 | O=C(COc1ccc([N+](=O)[O-])cc1Cl)N1CCOCC1 | 1.85
86 | c1cc(CN2CCCNCCNCCCNCC2)ccc1CN1CCCNCCNCCCNCC1 | -0.5
87 | Cc1cc(C)c(C#N)c(Sc2nc(C)c([N+](=O)[O-])c(C)c2C#N)n1 | -0.15
88 | N[C@H](C(=O)O)[C@H]1ON=C(Cl)[C@H]1O | -0.15
89 | Cc1cnc(SCc2ccc(Cl)cc2Cl)[nH]c1=O | -0.3
90 | C=CCNC(=S)NCC=C | 0.35
91 | COc1ccc(Br)c2c1C(=O)CC2 | -1.4
92 | S=c1[nH]cc2cnccn12 | -1.4
93 | CC(=O)[C@@]1(O)[C@H](C)C[C@H]2[C@@H]3C=C(C)C4=Cc5c(cnn5-c5ccccc5)C[C@]4(C)[C@H]3[C@@H](O)C[C@@]21C | 5
94 | CCOC(=O)Cc1csc2nc(-c3ccccc3)nn12 | 0.25
95 | NC(=O)c1cc2c3ccccc3ccn2c1-c1ccccc1 | 2.95
96 | CCOC(=O)c1nn(C)c2[nH]c(=O)n(C)c(=O)c12 | 0.15
97 | Cn1c(=O)c2c(nc(Cc3ccccc3)n2C)n(C)c1=O | 1.9
98 | C=CCNC(=S)Nc1c(N)n(C)c(=O)n(C)c1=O | 0.75
99 | Nc1ccc(NC(=O)c2ccc(C(=O)Nc3ccc(N)cc3)cc2)cc1 | 1.05
100 | Cn1c(=O)c2c(nc(Oc3ccccc3)n2C)n(C)c1=O | 0.7

Row | Structure (SMILES) | T3 sensor activation Q score
101 | Cn1c(CO)cnc1-c1ccccc1 | 0.3
102 | O=C1c2ccccc2NC(c2cc(Cl)cc(Cl)c2O)N1CCc1ccccn1 (stereo not given) | 0.55
103 | CCOC(=O)N1CCN(Cc2c(O)ccc3ccccc23)CC1 | -0.95
104 | Cc1ccc(N=Nc2c(O)c3ccccc3[nH]c2=O)c(S(=O)(=O)N(C)C)c1 | 0.95
105 | C(=N\n1cnnc1)/c1ccc2c(c1)CCC2 | 0.05
106 | COC1=C[C@@H](C)[C@@H]2C[C@H]3OC(O)C[C@H]4C(C)=C(OC)C(=O)[C@H]([C@@]2(C)C1=O)[C@@]34C (stereo not given in full) | 0.4
107 | CCOC(=O)c1cc2c(OC)c(OC)ccc2c2[nH]cc(C#N)c(=O)c12 | 0.7
108 | C#CCOCC1CN(c2ccccc2)C(=O)O1 (stereo not given) | 1.9
109 | C#CC1(O)CCC2C3CCC4=Cc5oncc5CC4(C)C3CCC21C (stereo not given) | 0.1
110 | Nc1cc(=O)[nH]c2ncnn12 | -0.15
111 | Cc1nnc2nc(N)[nH]n2c1=O | -1.2
112 | Oc1ccccc1Nc1ccccn1 | 1.75
113 | COc1cc(NC(C)=O)c2ncccc2c1NC(C)=O | 1.2
114 | CC(=O)[C@H]1CC[C@H]2[C@@H]3CCC4=CC(=O)CC[C@]4(C)[C@@]3(F)[C@@H](O)C[C@]12C | 0.55
115 | Cc1cc2nc(CS)[nH]c2cc1C | -1.1
116 | Cc1cc(C)n2c(C)nnc2c1 | 1.85
117 | CC(=O)CC(=O)Nc1ccc2ccccc2c1 | 1.25
118 | O=S1(=O)CSCS(=O)(=O)C1 | -0.85
119 | C=CCN=C(NC#N)SC | 0.05
120 | CC(C)CC(NC(=O)OCc1ccccc1)C(=O)NC(Cc1c[nH]c2ccccc12)C(=O)O (stereo not given) | -0.85
121 | ClCC(CNCc1ccccc1)c1ccccc1 (stereo not given) | 0.35
122 | C#Cc1cccc(NC(=O)c2ccc(Cl)cc2Cl)c1 | -0.65
123 | COC(=O)c1cc2c(n1S(=O)(=O)c1ccc(C)cc1)C(=O)C(=O)c1[nH]cc(C(=O)OCc3ccccc3)c1-2 | 0.25
124 | CC(C)(C)NC(=O)c1ccc(C(=O)NC(C)(C)C)cc1 | -0.4
125 | NC(=O)Nc1ccc(Nc2ccccc2)cc1 | 0.7
